IL2 activator = qHTS of IL-2 Activators; IL-2 activation reporter assay, cell-based qHTS; stimulated with anti-CD3/CD4/CD28 beads; in transgenic mouse T cells; actives 0.065% (n = 360,000); activation, % (series mostly up to about 46 µM); in the data active = activation above about 50%; inconclusive = mostly about 30% to 49%
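Screening format: compound pinned onto unstimulated transgenic mouse T cells, 60 min incubation, then anti-CD3/anti-CD4/anti-CD28 bead stimulation for 18 hours at 37 degrees C, followed by EGFP and DsRed detection.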
a7 integrin act = qHTS for Activators of Integrin-Mediated Alleviation for Muscular Dystrophy; alpha7betagal myoblasts, beta-gal FDG fluorescence, 48 h; actives 0.064% (n = 350,000); Potency, µM (titrated, usually from 38.3 µM), hits mostly activators; also: nearly all actives have a fitted effect of over 60% in size
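alpha7betagal+/- myoblasts (passage 13, 250/well) treated 48 h at 37C with compounds at 1:260 dilution of DMSO stock. Lysed, then beta-galactosidase activity read as FDG fluorescence (ex 480/em 540) after 30 min, with pre-read for autofluorescence.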
N370S GC mod = qHTS Assay for Inhibitors and Activators of N370S glucocerebrosidase as a Potential Chaperone Treatment of Gaucher Disease | AID 2101, 2009 | N370S GC spleen homogenate, 4MU-glucoside fluorescence | Potency, µM (doses to about 59.4 µM), most hits filed as inhibitors | actives 0.092% (n = 330,000) | Lysosomal acid glucosylceramidase (Homo sapiens), P04062
Chronic BCR inh = qHTS Assay to Find Inhibitors of Chronic Active B-Cell Receptor Signaling; ABC-DLBCL IkBa-CBG/CBR reporter, luminescence ratio, 4 h; Potency, µM (doses to about 46.1 µM), hits mostly inhibitors; actives 0.05% (n = 340,000); AID 493014, 2011; active = well fitted inhibition curve with a large enough effect in the signal ratio, with a control signal flat, not every such curve was filed as active; inconclusive = small, poorly fitted or top-dose-only effect, or effect the other way, or a change in a side signal; the % refers to the signal ratio
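Cell line TMD8 (human ABC DLBCL), stably expressing tet-inducible CBG68-IkBa fusion and CBR; IMDM/0.5% FBS; cpd up to 46 uM; dox induction, 4 h, 37C/5% CO2; dual luminescence; green/red ratio; MG132 control.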
BRCA1 expr up = qHTS Assay to Identify Small Molecule Activators of BRCA1 Expression | MCF7-BRCA1-FFLuc reporter, luminescence, 48 h; response scale: scaled: vehicle 0%, 10 µM genistein 100% | Potency, µM (titrated, usually from 46.1 µM), most hits filed as activators | actives 1.1% (n = 380,000); also: nearly all actives have a fitted effect of over 80% in size
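Reporter cells (MCF7, BRCA1 promoter-firefly luciferase) received library compounds across a concentration series for 48 h. End-point luminescence was measured and concentration-effect curves derived after normalization.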
Nrf2 activator = qHTS of Nrf2 Activators; AREc32 ARE-luciferase reporter (MCF7-derived line), luminescence, 24 h; actives 0.31% (n = 410,000); Potency, µM (top dose mostly 46.1 µM), actives largely listed as activators; also: nearly all actives have a fitted effect of over 65% in size
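Cells of the AREc32 ARE-luciferase line are plated in OPTI-MEM containing 5% FBS and left overnight at 37 deg C. Compounds are pinned in, incubation continues 24 hr, and firefly luciferase signal is then measured.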
Hits are given with their value; [ ] = another dose, or the depositor's remark. Shown are actives, neighbours in structure and some others; about 1.4% of the full set was active somewhere. Unless noted, calls follow the shape of the dose curve; as a rule, active = well fitted curve in the direction sought with a large enough effect; inconclusive = small, poorly fitted or top-dose-only effect, or another doubt; inactive = no such curve, though single readings can be large; an effect the other way counts as inactive or inconclusive.

Screening O=C1C(=O)C(c2cc(O)c(O)c(O)c2)Oc2cc(O)cc(O)c21 (centres undefined) returned BRCA1 expr up inactive.
Brc1cccc[n+]1CCCC[n+]1ccccc1Br was read as BRCA1 expr up inactive.
`CNc1nc(NCc2ccccc2)c2ccccc2n1` gave IL2 activator inactive, a7 integrin act inactive, N370S GC mod inactive, Chronic BCR inh inactive, BRCA1 expr up inactive and Nrf2 activator inactive.
`CC(=O)N1c2ccccc2C(C)(c2ccc(C)cc2)CC1(C)C` (centres undefined) gave BRCA1 expr up inactive and Nrf2 activator inactive.
COC(=O)C(NS(N)(=O)=O)C(C)C (centres undefined) was read as N370S GC mod inactive.
CCc1cc(C(=O)NNC(=S)Nc2ccccc2C)cs1 was read as IL2 activator inactive, a7 integrin act inactive, N370S GC mod inactive, Chronic BCR inh inconclusive, BRCA1 expr up 10µM and Nrf2 activator inactive.
COc1ccccc1NC(=S)N1CCC(c2nc3cc(C)c(C)cc3[nH]2)CC1 was read as IL2 activator inactive, a7 integrin act inactive, N370S GC mod inactive, Chronic BCR inh inactive, BRCA1 expr up inactive and Nrf2 activator inactive.
Screening O=C(NCC1CCCO1)Nc1ccc(Cl)cc1 (centres undefined) returned IL2 activator inactive, a7 integrin act inactive, N370S GC mod inactive, BRCA1 expr up 10µM and Nrf2 activator inactive.
`Cc1ccc2nc(NC(=O)COC(=O)CSc3nc(C)cc(C)n3)sc2c1` gave IL2 activator inactive, a7 integrin act inactive[7.66 µM], N370S GC mod inactive, Chronic BCR inh inactive, BRCA1 expr up 10µM and Nrf2 activator inactive.
Cc1cc(C)cc(N(CC(=O)Nc2cc(C)ccc2C)S(=O)(=O)c2c(C)[nH]c(=O)[nH]c2=O)c1 was read as IL2 activator inactive, a7 integrin act inactive, N370S GC mod 8.9µM, Chronic BCR inh inactive, BRCA1 expr up inactive and Nrf2 activator inactive.
O=[N+]([O-])c1ccccc1N/N=C\c1ccccc1Cl was read as IL2 activator inactive, a7 integrin act inactive, N370S GC mod inactive, Chronic BCR inh inconclusive, BRCA1 expr up 2.5µM and Nrf2 activator 10µM.
Cc1ccc(C(=O)NC(=S)NCC2CCCO2)cc1 (centres undefined) was read as IL2 activator inactive, a7 integrin act inactive, N370S GC mod inactive, Chronic BCR inh inactive, BRCA1 expr up 10µM and Nrf2 activator inactive.
`CCOC(=O)c1cc(-c2nnc(-c3ccc(Cl)cc3)o2)c(C)nc1C` gave IL2 activator inactive, a7 integrin act inactive, N370S GC mod inactive, Chronic BCR inh inactive, BRCA1 expr up inactive and Nrf2 activator inactive.
For O=C(Cc1ccc([N+](=O)[O-])cc1)c1ccc(O)cc1O the results were IL2 activator inactive, a7 integrin act inactive, N370S GC mod inactive, Chronic BCR inh inactive, BRCA1 expr up 10µM and Nrf2 activator inactive.
`Cc1noc(-c2ccc(N3CCC(C)CC3)c([N+](=O)[O-])c2)n1` gave BRCA1 expr up inconclusive and Nrf2 activator inactive.
Screening CC(=O)Nc1ccc(S(=O)(=O)N(Cc2ccccc2)c2ccccc2F)cc1 returned IL2 activator inactive, a7 integrin act inactive, N370S GC mod inactive, Chronic BCR inh inconclusive, BRCA1 expr up inactive and Nrf2 activator inactive.
Fc1ccccc1-c1nc(-c2ccccc2)no1 was read as IL2 activator inactive, a7 integrin act inactive, N370S GC mod inactive, Chronic BCR inh inactive, BRCA1 expr up inactive and Nrf2 activator inconclusive.
For COC(=O)c1ccc(OCC(O)Cn2nnc3ccccc32)cc1 (centres undefined) the results were IL2 activator inactive, a7 integrin act inactive, N370S GC mod inactive, Chronic BCR inh inactive, BRCA1 expr up 11µM and Nrf2 activator inactive.
`COc1ccc2oc(=O)c(-c3nnc(N)s3)cc2c1` gave IL2 activator inactive, a7 integrin act inactive, N370S GC mod inactive, Chronic BCR inh inactive, BRCA1 expr up 14.1µM and Nrf2 activator inactive.
Screening O=c1c2c3c(sc2nc2n1CCCCC2)CCCC3 returned IL2 activator inactive, a7 integrin act inactive, N370S GC mod inactive, Chronic BCR inh inactive, BRCA1 expr up 4.5µM and Nrf2 activator inactive.
For O=C(/C=C/c1cccc([N+](=O)[O-])c1)Nc1ccc(NC(=O)c2cccs2)cc1 the results were IL2 activator inactive, a7 integrin act inactive, N370S GC mod inactive, Chronic BCR inh inconclusive, BRCA1 expr up inactive and Nrf2 activator inactive.
O=C(NNc1ccc(F)cc1F)c1cccs1 was read as BRCA1 expr up inactive.
For O=C(N/N=C/c1cccc([N+](=O)[O-])c1)c1cccs1 the results were IL2 activator inactive, a7 integrin act inactive, N370S GC mod inactive, Chronic BCR inh inconclusive, BRCA1 expr up 12.6µM and Nrf2 activator inactive.
For FC(F)(F)c1ccc(-c2nnc(-c3cccnc3)o2)cc1 the results were IL2 activator inactive, a7 integrin act inactive, N370S GC mod inactive, Chronic BCR inh inactive, BRCA1 expr up inactive and Nrf2 activator inactive.
CN(C)c1ccc(/C=C/c2ccccn2)cc1 was read as BRCA1 expr up inactive.
For COc1ccc(NC(=O)C2CCCN(S(C)(=O)=O)C2)cc1OC (centres undefined) the results were IL2 activator inactive, a7 integrin act inactive, N370S GC mod inactive, Chronic BCR inh inactive, BRCA1 expr up inactive and Nrf2 activator inactive.
Screening O=C1CN(C(=O)c2c(F)cccc2Cl)C(c2ccc(F)cc2)c2cc(Br)ccc2N1 (centres undefined) returned Nrf2 activator inactive.
For O=C(Nc1ccccc1F)C(=O)Nc1cccc2ccccc12 the results were IL2 activator inactive, a7 integrin act inactive, N370S GC mod inactive, Chronic BCR inh inconclusive, BRCA1 expr up inactive and Nrf2 activator inactive.
O=C(O)/C=C/C(=O)Nc1ccc2c(c1)C(=O)c1ccccc1C2=O was read as IL2 activator inactive, a7 integrin act inactive, N370S GC mod inactive, Chronic BCR inh inconclusive, BRCA1 expr up 11.2µM and Nrf2 activator inactive.
O=c1c2ccccc2sn1-c1ccc(Cl)c(S(=O)(=O)N2CCOCC2)c1 was read as BRCA1 expr up inactive.
